GAA glycogen mod – GAA glycogen-cleavage inhibition or activation; recombinant GAA, glycogen substrate, Amplex Red glucose oxidase fluorescence; P10253; actives 0.38% (n = 300,000); Potency, µM (top dose mostly 76.4 µM), without a hit: at the top dose activity change, negative = inhibition, actives largely listed as inhibitors;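 further: potency means the concentration at half of the fitted maximal effect; 0% = full enzyme reaction and -100% = no-enzyme basal signal; the screen sought inhibitors and activators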
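Recombinant human enzyme (4 nM); glycogen substrate; 37 C, 40 min, pH 5.0. Readout: coupled glucose oxidase/Amplex Red fluorescence.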
GLA spleen mod – inhibits or activates alpha-galactosidase in human spleen homogenate. P06280. human spleen homogenate, 4MU-alpha-Gal fluorescence, 40 min. Potency, µM (highest dose often 80 µM), without a hit: top-dose activity change, negative = inhibition, most hits filed as inhibitors. actives 0.008% (n = 240,000). AID 2107;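 further: potency means the concentration at half of the fitted maximal effect; 0% = enzyme with vehicle and -100% = no enzyme basal signal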
Target sequence (P06280 32-429 limits assumed): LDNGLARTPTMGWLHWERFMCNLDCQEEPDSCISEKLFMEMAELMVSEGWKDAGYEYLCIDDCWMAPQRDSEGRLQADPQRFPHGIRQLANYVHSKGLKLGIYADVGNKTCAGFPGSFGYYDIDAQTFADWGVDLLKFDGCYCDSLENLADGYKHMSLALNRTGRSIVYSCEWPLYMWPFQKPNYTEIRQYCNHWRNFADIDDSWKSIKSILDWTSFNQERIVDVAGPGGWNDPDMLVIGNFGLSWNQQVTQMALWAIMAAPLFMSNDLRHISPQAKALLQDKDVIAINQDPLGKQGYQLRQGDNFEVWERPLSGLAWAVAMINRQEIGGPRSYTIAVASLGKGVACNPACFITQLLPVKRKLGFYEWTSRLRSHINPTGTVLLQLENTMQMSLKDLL
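qHTS titration in buffer at pH 5.0. Alpha-galactosidase activity in spleen homogenate was measured via 4-methylumbelliferone release from 1 mM fluorogenic substrate after 40 min at 37C and a pH 10 stop. AC50 came from Hill fits of control-normalized data.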
GAA spleen mod – inhibitors or activators of human alpha-glucosidase in spleen homogenate | P10253 | human spleen homogenate, 4-MU-alpha-glucoside fluorescence | Potency, µM (highest dose often 79.9 µM), for inactives: top-dose activity change, negative = inhibition, actives largely listed as inhibitors | actives 0.006% (n = 240,000);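 further: potency means the concentration at half of the fitted maximal effect; 0% = enzyme with vehicle and -100% = no enzyme basal signal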
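Compounds were titrated against alpha-glucosidase in spleen homogenate at pH 5.0, with 1 mM 4-methylumbelliferyl substrate for 40 min at 37 C. Reactions were quenched with pH 10 NaOH/glycine and fluorescence measured.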
N370S GC – inhibitors or activators of N370S glucocerebrosidase for Gaucher disease. P04062. N370S GC spleen homogenate, 4MU-glucoside fluorescence. Potency, µM (top dose mostly 59.4 µM), inactives show top-dose activity change, negative = inhibition, most hits filed as inhibitors. actives 0.092% (n = 330,000);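 further: potency means the concentration at half of the fitted maximal effect; 0% = full enzyme activity and -100% = no enzyme basal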
GLA inh pH 4.5 – alpha-galactosidase A (human) inhibition, pH 4.5 | P06280 | purified enzyme, 4-MU-alpha-Gal fluorescence, pH 4.5 | activity change, negative = inhibition, % at 105 µM | 230,000 tested, under 10 active;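 further: 0% = full activity with enzyme and -100% = basal without enzyme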
Numbers without * were called inactive; nt = not tested or not shown. In the library only some 0.43% were active in any assay of this set; here they are far more common. The call rests on the fitted dose curve; in most records, active means well fitted curve in the direction sought with a large enough effect; inconclusive means small, poorly fitted or top-dose-only effect, or another doubt; inactive means no such curve, though single readings can be large; an effect the other way counts as inactive or inconclusive.

SMILES	GAA glycogen mod	GLA spleen mod	GAA spleen mod	N370S GC	GLA inh pH 4.5
COc1ccc(CNc2nc(-c3ccccc3)nc3ccccc23)cc1OC	2%	nt	nt	14µM*	nt
CSCC[C@H](NC(=O)[C@H](CC(C)C)NC(=O)[C@H](CO)NC(=O)[C@H](CCC(=O)O)NC(=O)[C@H](CC(C)C)NC(=O)[C@H](Cc1ccc(O)cc1)NC(=O)[C@H](CCCCN)NC(=O)[C@H](CCCCN)NC(=O)[C@H](C)NC(=O)[C@H](CO)NC(=O)[C@H](CC(C)C)NC(=O)[C@H](CCC(N)=O)NC(=O)CNC(=O)[C@H](CC(C)C)NC(=O)[C@H](CC(C)C)NC(=O)[C@H](CCCCN)NC(=O)[C@H](CO)NC(=O)[C@H](Cc1ccccc1)NC(=O)[C@H](CC(=O)O)NC(=O)[C@H](CO)NC(=O)[C@@H](NC(=O)[C@H](Cc1ccccc1)NC(=O)[C@@H](NC(=O)CNC(=O)[C@H](CC(=O)O)NC(=O)[C@H](C)NC(=O)[C@@H](N)Cc1cnc[nH]1)C(C)C)[C@@H](C)O)C(N)=O	nt	5%	-1%	-2%	nt
O=C(O)c1cn(C2CC2)c2cc(N3CCNCC3)c(F)cc2c1=O	nt	4%	3%	-15%	4
COCc1cc(O)c(O)c(O)c1-c1c(COC)cc(O)c(O)c1O	nt	5%	-2%	-2%	nt
CC[C@@H]1C(c2cccc(C)c2)=NN(c2ccc(Br)cc2)[C@H]1C(=O)N1CCOC1=O	nt	11%	3%	27%	0
COc1cccc(-c2nc(NCc3ccccc3)c3ccccc3n2)c1O	6%	nt	nt	3%	nt
